In PubChem BioAssay AID1863 (Southern Research Specialized Biocontainment Screening …, 2009):
About 480 (0.16%) of roughly 300,000 compounds were called active. The list is a sample of the results. Results with a measured potency or affinity are listed apart. Values without a mark were called inactive.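 The calls were made as follows: active = inhibition over 29.93%, a cutoff 3 SD above the screen mean, later confirmed by dose response; inconclusive = inhibition over 29.93% but no dose response follow-up; inactive = inhibition at most 29.93% or unconfirmed.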 Peptide text beside a SMILES is read from it. * marks the point of attachment. Boc = CC(C)(C)OC(=O)*

assay: PhoP-dependent GFP reporter repression – Salmonella Typhimurium, primary screen (AID 1863);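 also: 0% = low Mg2+ inducing control and 100% = high Mg2+ repressing control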; conditions: S. Typhimurium PhoP-regulated promoter GFP reporter, 4 h; at 50 µM; active compounds read high

Row | Compound | inhibition [%]
1 | COc1ccc(/C=N/Nc2cc(N(C)C)nc(N(C)C)n2)cc1 | -15.8
2 | CC(C)(C)c1ccc(C(=O)N2CCC(C(=O)NCc3ccncc3)CC2)cc1 | -6.15
3 | O=C(NCc1cccs1)c1cc(S(=O)(=O)N2CCCCC2)ccc1Cl | 2.07
4 | COc1cc(C(=O)NCc2cccc3ccccc23)ccc1OCc1ccccc1 | -2.04
5 | COc1ccc(/C(N)=N/O)c(OC)c1 | -1.42
6 | Nc1ccc(-n2ccnc2)cc1 | 1.57
7 | CCOc1ccc(CSC(=N)N)cc1[N+](=O)[O-] | 41
8 | COc1ccc(Br)cc1CSC(=N)N | 5.81
9 | CCOc1ccc(Br)cc1CSC(=N)N | 26.3
10 | CCCOc1ccc(Br)cc1CSC(=N)N | 55.8
11 | CCCCOc1ccc(CSC(=N)N)cc1Cl | 0.89
12 | COc1ccc(CSC(=N)N)cc1[N+](=O)[O-] | 5.38
13 | C/C(=N\NC(=O)CNC(=O)c1ccc(F)cc1)c1ccco1 | 4.52
14 | Cc1ccc(NC(=O)N[C@@H](CC(C)C)C(=O)O)c(C)c1 | -7.38
15 | O=C(NCc1ccccn1)Nc1ccccc1Cl | -6.1
16 | CCN(CCN1CCCC1)C(=O)C1CCC(=O)N(CCCN2CCOCC2)C1 (centres undefined) | 2.18
17 | CCCCCCn1c(N2CCCC2)nc2c1c(=O)[nH]c(=O)n2C | 2.66
18 | O=C1CCCN1CCCNS(=O)(=O)c1ccccc1 | 10.7
19 | Cc1cc(C)nc(N/C(=N\S(=O)(=O)Cc2ccccc2)Nc2cccc(Cl)c2C)n1 | 8.54
20 | CC(C)CC(NC(=O)OC(C)(C)C)C(=O)NC(C(=O)N1CCCC1C(N)=O)C(C)C (stereo not drawn) (Boc-Leu-Val-Pro-NH2; configuration not given here) | -6.98
21 | CC(C)(C)OC(=O)N1CCC[C@@H]1CO | 1.69
22 | CCCC(=O)N1CC(=O)Nc2ccc(C)cc2C1c1ccccc1 (centres undefined) | -6.57

Row | Compound | inhibition [%]
23 | S=C(NCc1ccccc1)N1CCCCC1 | 0.84
24 | O=S(=O)(NCC(c1ccc2c(c1)OCO2)N1CCOCC1)c1ccc(Cl)cc1 (centres undefined) | -2.72
25 | O=[n+]1c2c(n([O-])c3cc(F)c(F)cc31)CCCC2 | -5.91
26 | CC(=O)c1c(C)n([O-])c2ccc(C)cc2[n+]1=O | 0.85
27 | CC(=O)c1c(C)n([O-])c2cc(C)ccc2[n+]1=O | -0.54
28 | COc1ccc2c(c1)[n+](=O)c(C(C)=O)c(C)n2[O-] | 7.33
29 | Cc1ccc(NC2c3ncccc3C(=O)N2Cc2ccco2)c(C)c1 (centres undefined) | -7.26
30 | O=C(CCSCCC(=O)N1CCCC1)N1CCCC1 | 0.69
31 | Cc1c(C)n2c(SCC(=O)NC3CCCCC3)nnc2[nH]c1=O | 2.36
32 | CC(=O)c1c(N2CCN(c3ccc(F)cc3)CC2)nc(=S)n(Cc2ccccc2)c1C | -9.08
33 | CCN(CC)CC(=O)Nc1ccc(-c2ccc(NC(=O)CN(CC)CC)c(OC)c2)cc1OC | -5.12
34 | O=C(O)c1ccc(NC(=O)C(c2ccccc2)c2ccccc2)cc1 | -7.69
35 | COc1cccc(C2c3[nH]c4ccccc4c3CCN2C(=O)Cn2cncn2)c1OC (centres undefined) | -2.77
36 | CCN(CC)C(=O)Oc1nnc(SC(C)C)n1-c1ccc(Cl)cc1 | -0.67
37 | O=C(Nc1nc(-c2ccccn2)cs1)c1ccc(Br)s1 | 8.88
38 | O=C(Nc1nc(-c2cccs2)cs1)c1ccc(Cl)s1 | 7.37
39 | CCOC(=O)c1c(C)[nH]c(C(=O)COC(=O)CNC(=O)c2ccccc2Cl)c1C | -9.12
40 | Cc1occc1C(=O)NC(C)C(C)(C)C (centres undefined) | 0.78
41 | Cc1ccccc1CSCCC(=O)NCCC1=CCCCC1 | 6.03
42 | Cn1nc(-c2ccc(Cl)cc2)nc2c(=O)n(C)c(=O)nc1-2 | 20.5
43 | Cn1c(=O)c(-c2ccccc2)nc2ccccc21 | -3.46
44 | COc1ccc(CCNCC(O)Cn2c3ccccc3c3ccccc32)cc1OC (centres undefined) | -4.43

Row | Compound | inhibition [%]
45 | COc1ccccc1NCC(O)Cn1c2ccccc2c2ccccc21 (centres undefined) | -3.61
46 | COc1ccc(NC(=O)C2=NN(C3CCS(=O)(=O)C3)C(=O)CC2)cn1 (centres undefined) | 3.89
47 | O=C(CSc1oc(-c2cccs2)nc1S(=O)(=O)c1ccc(F)cc1)NCC1CCCO1 (centres undefined) | -4.95
48 | CSC[C@H](NC(=O)Cc1c(C)c2cc3c(C)c(C)oc3cc2oc1=O)C(=O)N[C@@H](Cc1ccccc1)C(=O)O | 5.06
49 | Cc1ccc(C(=O)Nc2ccccc2Sc2ccccc2)cc1 | -6.94
50 | Cc1ccc(C(=O)CC(=O)c2ccccc2)cc1 | 6.5
51 | COc1cccc(NC(=O)CCC2CCN(C(=O)c3sccc3C)CC2)c1 | -6.68
52 | O=C(CCNC(=O)c1ccc([N+](=O)[O-])cc1)NCCc1ccc(Cl)cc1 | 8.36
53 | COCCCn1c(=O)c2sccc2n2c(CCCC(=O)N(C)Cc3ccco3)nnc12 | -1.76
54 | Cn1ccnc1SCC(=O)NC1CC1 | 6.54
55 | Cc1cc(Nc2ccccc2)nc(NCc2ccccc2)n1 | 19.9
56 | Cc1cc(Nc2cccc(F)c2)nc(NCc2ccccc2)n1 | 4.66
57 | Cc1[nH]c(=O)[nH]c(=O)c1S(=O)(=O)Nc1ccc(Cl)c([N+](=O)[O-])c1 | 5.49
58 | O=S1(=O)NC(=NCCc2ccccn2)c2ccccc21 | 10.3
59 | O=Cc1ccc2ccc3cccnc3c2n1 | -0.13
60 | CCOC(=O)c1ccc2c(c1)NC(=O)C(N1CCN(c3ccc(OC)cc3)CC1)S2 (centres undefined) | 8.89
61 | COc1ccc(N(C(=O)c2ccncc2)S(=O)(=O)c2cccs2)cc1 | 8.99
62 | Cc1ccccc1-n1c(SCC(=O)c2cc(C)n(C)c2C)nnc1-c1ccncc1 | -15.5
63 | O=C(N/N=C/c1ccc[nH]1)c1ccc([N+](=O)[O-])cc1 | 5.92
64 | O=C(N/N=C/c1ccc[nH]1)c1cccc([N+](=O)[O-])c1 | 2.02
